Source: PubChem BioAssay
NPC1 prom act = activators of NPC1 promoter | Huh7 NPC1 promoter luciferase reporter, 24 h | Potency, µM (titrated, usually from 9.22 µM), most hits filed as activators | actives 2.4% (n = 320,000); note: nearly all actives have a fitted effect of over 60% in size
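NPC1 promoter–luciferase Huh7 cells; 24 h compound; luminescence.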
SMN2 splice up = SMN2 splice variant enhancement; HEK293 SMN2-luciferase splicing reporter, luminescence, 30-36 h; Potency, µM (series often up to 46.1 µM), usual class: activators; actives 2.8% (n = 210,000); note: nearly all actives have a fitted effect of over 55% in size
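qHTS luciferase splicing reporter: luminescence rises when SMN2 exon 7 is included in transfected HEK293 cells. Compound exposure lasted 30-36 h at 37C, with 4.5 mM final sodium butyrate as control, followed by a ONE-Glo read.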
ELG1 repair inh = ELG1-dependent DNA repair inhibition. HEK293T ELG1-luciferase reporter, luminescence, 16 h; DNA damage induced by 5-fluorouridine. Potency, µM (series often up to 46.1 µM), actives largely listed as inhibitors. actives 2.3% (n = 330,000). AID 504467; note: nearly all actives have a fitted effect of over 55% in size
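Luminescence from the luciferase reporter, measured 30 min after ONE-Glo reagent at room temperature, was the read-out. Beforehand, 2,000 cells per well were exposed for 16 hr at 37 °C to 5-fluorouridine together with compound or vehicle.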
ELG1 genotox = induces genotoxicity in HEK293T cells with luciferase-tagged ELG1 | HEK293T ELG1-luciferase reporter, luminescence, 16 h | Potency, µM (doses to about 46 µM), hits mostly activators | actives 1.3% (n = 330,000); note: nearly all actives have a fitted effect of over 60% in size
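Screening used a luciferase reporter fused to human ELG1 in HEK293T cells. Luminescence was read on a CCD plate imager after 16 hr exposure and 30 min ONE-Glo incubation.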
Rab9 promoter act = activates the Rab9 promoter; Potency, µM (top dose mostly 9.22 µM), most hits filed as activators; Huh7 Rab9 promoter-luciferase reporter, luminescence, 24 h; AID 485297; actives 2.8% (n = 320,000); note: nearly all actives have a fitted effect of over 60% in size
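Huh7 cells stably carrying a Rab9 promoter-luciferase reporter, 1500 cells per well in OP-MEM I with 10% FBS, treated with compound 24 hours at 37C. Luciferase activity read by luminescence after 10 minutes with Amplite reagent.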
FLuc modulator = firefly luciferase modulation, counter-screen for miR-21 project; purified FLuc, Km substrates, luminescence inhibition; Potency, µM (doses to about 57.5 µM), hits mostly inhibitors; actives 6.9% (n = 360,000); AID 588342; note: nearly all actives have a fitted effect of over 55% in size
Target sequence (P08659 whole entry, looked up): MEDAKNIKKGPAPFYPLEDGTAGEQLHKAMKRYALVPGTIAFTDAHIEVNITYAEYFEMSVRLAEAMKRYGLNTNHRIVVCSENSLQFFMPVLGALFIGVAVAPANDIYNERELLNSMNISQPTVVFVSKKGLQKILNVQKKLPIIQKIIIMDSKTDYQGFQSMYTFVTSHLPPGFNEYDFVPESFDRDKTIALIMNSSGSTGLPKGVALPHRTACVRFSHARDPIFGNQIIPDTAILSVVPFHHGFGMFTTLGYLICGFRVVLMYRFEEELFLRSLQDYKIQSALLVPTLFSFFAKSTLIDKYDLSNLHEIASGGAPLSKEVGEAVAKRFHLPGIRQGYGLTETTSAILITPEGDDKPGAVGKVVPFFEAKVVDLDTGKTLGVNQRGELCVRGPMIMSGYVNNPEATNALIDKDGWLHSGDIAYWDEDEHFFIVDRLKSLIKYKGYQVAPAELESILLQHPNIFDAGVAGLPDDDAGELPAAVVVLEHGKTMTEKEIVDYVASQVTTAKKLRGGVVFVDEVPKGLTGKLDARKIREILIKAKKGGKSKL
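Biochemical qHTS of compounds, final roughly 60 µM downward over six points, against 10 nM purified firefly luciferase using Km concentrations of substrates (10 uM D-luciferin, 10 uM ATP) in Tris acetate pH 7.5 buffer; luminescence output.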
Numbers stand for hits; i = inactive; ? = inconclusive; nt = no result shown; [ ] = remark or other dose. Only some compounds are listed: those with a hit (about 9.2% of all), similar ones and a draw of the others. Calls come from the whole dose curve; as a rule, active = well fitted curve in the direction sought with a large enough effect; inconclusive = small, poorly fitted or top-dose-only effect, or another doubt; inactive = no such curve, though single readings can be large; an effect the other way counts as inactive or inconclusive.

SMILES	NPC1 prom act	SMN2 splice up	ELG1 repair inh	ELG1 genotox	Rab9 promoter act	FLuc modulator
COc1cc(C=C2C(=O)NC(=O)NC2=O)ccc1OCc1ccc([N+](=O)[O-])cc1	i	?	?	20.6µM	i	9.53µM
N#CCCCC[N+]12CN3CN(CN(C3)C1)C2	nt	i[9.22 µM]	nt	nt	nt	nt
Nc1ccc(Oc2cccc(Oc3ccc(N)cc3)c2)cc1	i	i	i	i	i	19µM
O=C1NC(=S)N(c2ccccc2)C(=O)/C1=C/c1ccco1	i	nt	i	i	i	19µM
O=C(O)CCn1cc(C=C2C(=O)NC(=S)NC2=O)c(-c2ccccc2)n1	i	i	i	i	i	23.9µM
CN(C)C(=O)Oc1c(Cl)cc(Cl)c2ccccc12	i	i	i	i	i	i
CCCC(c1nnnn1Cc1cccs1)N1CCN(c2nc3ccccc3s2)CC1 (centres undefined)	i	i	23.1µM	i	i	i
Nc1c(C(=O)Nc2ccc(Cl)cc2)sc2nc3c(cc12)N1CCC3CC1	nt	i	nt	nt	nt	i
CC[C@@H](CO)Nc1nc(NCc2ccccc2)c2ncn(C(C)C)c2n1	i	nt	nt	nt	i	nt
N#CCCn1cc(C=C2C(=O)NC(=O)NC2=O)c(-c2ccccc2)n1	i	i	i	i	i	?
O=C(Cc1ccccc1)OCC(=O)c1ccccc1	i	nt	?	i	i	6.75µM
CSc1ccc(C(c2c(O)c3ccccc3oc2=O)c2c(C)n(C)n(-c3ccccc3)c2=O)cc1 (centres undefined)	i	i	i	i	i	?
CN(C)CCCc1c[nH]c2ccccc12	nt	i[9.22 µM]	nt	nt	nt	nt
Cc1cc(/C=C2/C(=O)NC(=O)N(Cc3ccco3)C2=O)c(C)n1-c1ccccc1	i	i	i	i	i	5.36µM
C/C(=N\OC(=O)NC(C)C)c1sc(-c2ccc(Cl)cc2)nc1C	?	?	?	?	?	13.5µM
O=C1NC(=S)N(Cc2ccco2)C(=O)/C1=C\c1cccs1	i	i	i	i	i	16.9µM
CCN(CC)c1ccc(N=Cc2c(O)n(-c3ccccc3C)c(=O)[nH]c2=O)cc1	i	i	i	i	i	?
Cc1ccc(C(=O)COC(=O)Cc2ccccc2)cc1	i	nt	i	?	i	0.953µM
Cc1cccc(N2CCN(C(=O)CCNS(=O)(=O)c3ccc4c(c3)oc(=O)n4C)CC2)c1C	i	nt	?	i[9.26 µM]	i	i
Cc1ccc(Cn2cccc(C(=O)Nc3ccc(C)c(Cl)c3)c2=O)cc1	nt	nt	nt	nt	nt	i
O=C(N=Nc1c(O)n(C2OC(=O)c3ccccc32)c2ccccc12)c1ccco1 (centres undefined)	i	nt	?	i	i	i
c1cc(OCC2CO2)cc(OCC2CO2)c1 (centres undefined)	nt	i	nt	nt	nt	nt
CCOc1cccc(N2C(=O)/C(=C/c3ccco3)C(=O)NC2=S)c1	i	nt	i	i	i	21.3µM
Cc1cc[c]([Sb]2[O]C([C@H](O)[C@H](O)C(=O)O)[C@@H](CO)[O]2)cc1 (some centres undefined)	nt	i[9.22 µM]	nt	nt	nt	nt
CC(=O)c1ccc(NC(=O)CSc2nc(=O)cc(N)n2-c2ccccc2)cc1	i	i	?	?	?	?
SMILES	NPC1 prom act	SMN2 splice up	ELG1 repair inh	ELG1 genotox	Rab9 promoter act	FLuc modulator
O=C(O)CN1CCN(CC(=O)O)CC(=O)[O][Hg][O]C(=O)C1	nt	i[9.22 µM]	nt	nt	nt	nt
CCN(CC)C(=O)c1ccc(NC(=O)c2cn(-c3ccccc3)nc2-c2ccc(OC)cc2)cc1	i	nt	13µM	i	i	i
Cc1nc2ccc(NC(=O)C3COc4ccccc4O3)cc2s1 (centres undefined)	?	nt	?	?	?	12µM
COc1ccc(-c2nc3ccccc3c(=O)o2)cc1	?	11.2µM	?	?	?	1.2µM
O=C(O)C(Cl)(Cl)Br	nt	i	nt	nt	nt	nt
CCC(=O)c1ccc(OC(=O)N(C)c2ccccc2)cc1	2.82µM	11.2µM	?	14.6µM	2.24µM	?
COc1ccc(C(C)(C)C)cc1NC(=O)CCCn1c(=O)oc2ccccc21	i	i	?	i	i	i
COc1cc(/C=C/C(=O)c2c(O)n(CCc3ccccc3)c(=O)[nH]c2=O)ccc1O	i	i	?	i	i	6.75µM
COc1cc(O)cc2c1C(=O)OC(C)CCCC(=O)CCC/C=C\2 (centres undefined)	i	nt	i	i	i	i
CC1=NN(c2ccc(S(=O)(=O)O)cc2C)C(=[OH+])[C@H]1N=Nc1cc(S(=O)(=O)O)ccc1C(=O)O.O.[Cr]	nt	i[9.22 µM]	nt	nt	nt	nt
O=c1nc(/C=C/c2ccc(Cl)cc2Cl)cc(C(F)(F)F)[nH]1	i	nt	i	i	i	10.7µM
COc1ccc(N2C(=O)/C(=C/c3ccc(N(C)C)o3)C(=O)NC2=S)cc1	i	nt	?	?	i	i
O=C1/C(=C\c2ccc([N+](=O)[O-])cc2)N2CCC1CC2	i	i	i	i	i	i
O=C(Cc1ccccc1)OCC(=O)c1ccc(F)cc1	nt	nt	?	i	nt	nt
O=C(c1ccc(F)cc1)C(Cc1ccccc1)N1CCCCC1 (centres undefined)	i	i	?	i	?	19µM
C[C@H]1CCCC(=O)CCC/C=C/c2cc(O)cc(O)c2C(=O)O1	i	i	20.6µM	i	i	i
Cc1ccc(/C=C2/Sc3ccc(C(=O)N4CCC5(CC4)OCCO5)cc3NC2=O)cc1	i	nt	i	i	i	15.1µM
COc1cccc(N2C(=O)/C(=C/c3ccc(C)o3)C(=O)NC2=S)c1	i	nt	i	i	i	15.1µM
ClCBr	nt	i	nt	nt	nt	nt
Brc1ccc(-c2csc(N3CCCCC3)n2)cc1	i	nt	nt	nt	i	9.53µM
Nc1nc(N)c(N=Nc2ccc([As](=O)(O)O)c(O)c2)c(N)n1	nt	i[9.22 µM]	nt	nt	nt	nt
CSc1cccc(CNC(=O)C2CCC(=O)N(Cc3cccc(C(F)(F)F)c3)C2)c1 (centres undefined)	?	nt	?	?	?	16.9µM
O=C(O)CCn1cc(C=C2C(=O)NC(=S)NC2=O)c(-c2cc3ccccc3oc2=O)n1	i	i	i	i	i	16.9µM
Cn1cnc2cc(NC(=O)c3ccc(Cl)cc3)ccc21	2.82µM	11.2µM	?	?	2.82µM	12µM
Cc1nn(C(C)(C)C)c(C)c1/C=N/OC(=O)Nc1ccc(Cl)cc1	i	nt	?	i	i	0.0953µM
NC(=O)c1ncn([C@H]2O[C@@H](CO)[C@@H](O)[C@@H]2O)n1	nt	i	nt	nt	nt	nt
C[C@H]1CN([C@@H](C)CO)C(=O)c2cccc(NC(=O)c3ccc(-c4nccs4)cc3)c2O[C@@H]1CN(C)C(=O)Nc1cccc2ccccc12	nt	nt	?	i	nt	nt
CN(C(=O)Oc1ccc(C(C)(C)C)cc1)c1ccccc1	i	i	?	?	?	23.9µM
C[C@H](c1ccccc1)N1CCN([C@@H](C)c2ccccc2)CC1	nt	i[9.22 µM]	nt	nt	nt	nt
O=[As](O)(O)c1ccc(N=Nc2ccc(O)cc2)cc1	i	i[9.22 µM]	i	i	i	13.5µM
